This is a sample that favours compounds with a hit; in the whole collection about 0.58% have one here.
CatL inh: inhibitors of human cathepsin L; purified cathepsin L, fluorogenic substrate, fluorescence; P07711; inhibition, %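 (tested at 10 µM)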; actives 0.17% (n = 58,000); in the data active means inhibition above about 45%;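 further: 0% = enzyme with no compound and 100% = no enzyme blank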
CatS block: blocks human cathepsin S protease activity. AID 501. actives 0.06% (n = 62,000). recombinant cathepsin S, AMC dipeptide fluorescence, pooled mixtures. P25774. inhibition, %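 (tested at 5 µM per compound within 10-compound mixtures)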; in the data active means inhibition above about 32%, passing the limit was not always enough; inconclusive means no clear call, values can overlap the other calls;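 further: 0% = enzyme without compound and 100% = blank without enzyme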
Target sequence (P25774 115-331 limits assumed): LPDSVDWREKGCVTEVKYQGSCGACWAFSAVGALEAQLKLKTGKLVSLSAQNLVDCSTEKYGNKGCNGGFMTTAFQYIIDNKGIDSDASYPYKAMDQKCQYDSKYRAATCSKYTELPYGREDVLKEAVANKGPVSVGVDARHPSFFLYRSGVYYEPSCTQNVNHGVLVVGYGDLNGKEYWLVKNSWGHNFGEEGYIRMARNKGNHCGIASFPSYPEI
C1s inh: human complement C1s inhibition; mean inhibition % of two 10-compound mixtures (hits give high values), % at 5 µM (by protocol); P09871; purified C1s, fluorogenic AMC substrate, pooled mixtures; actives 0.16% (n = 62,000); AID 538;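 active means inhibition above 20% in each of the two 10-compound mixture wells holding the compound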;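 further: 0% = enzyme wells lacking compound mixture and 100% = no-enzyme blank wells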
CatB mixtures: human cathepsin B inhibition by mixtures; P07858; Purified cathepsin B, AMC dipeptide fluorescence, compound mixtures; inhibition, %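 (ten-compound pools at 5 µM per compound and 50 µM total)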; actives 0.06% (n = 62,000); AID 488; in the data active means inhibition above about 22%, passing the limit was not always enough; inconclusive means no clear call, values can overlap the other calls;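 further: 0% = enzyme without compound and 100% = no enzyme blank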
Cathepsin G inh: blocks human cathepsin G enzyme activity; actives 0.2% (n = 62,000); P08311; inhibition, % at 5 µM (by protocol); purified enzyme, AMC-tetrapeptide fluorescence, pooled mixtures; AID 581;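 active means inhibition above 20% in each of the two mixture wells holding the compound; inactive means inhibition of 20% or less in either well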;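 further: 0% = enzyme control without mixture and 100% = blank lacking enzyme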
Target sequence (P08311 21-244 limits assumed): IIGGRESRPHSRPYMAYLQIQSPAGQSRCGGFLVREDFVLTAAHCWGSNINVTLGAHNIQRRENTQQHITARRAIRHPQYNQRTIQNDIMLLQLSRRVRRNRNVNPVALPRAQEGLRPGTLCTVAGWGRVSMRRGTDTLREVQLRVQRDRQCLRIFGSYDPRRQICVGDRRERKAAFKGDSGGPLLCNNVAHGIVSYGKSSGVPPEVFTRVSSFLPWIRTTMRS
CatB block: blocks human cathepsin B protease activity. P07858. inhibition, %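 (tested at 10 µM)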. actives 0.1% (n = 63,000). purified cathepsin B, fluorogenic substrate, fluorescence; in the data active means inhibition above about 21%;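 further: 0% = enzyme with no compound and 100% = no enzyme blank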
Starred values were filed as active, the others as inactive; ? = inconclusive; . = no result shown.

SMILES	CatL inh	CatS block	C1s inh	CatB mixtures	Cathepsin G inh	CatB block
Cc1ccc(NC(=O)Cc2nn(C)c(=O)c3ccccc23)cc1F	19	13	23	6	21*	6
COC(=O)c1ccc(OC(=O)c2ccco2)cc1	-10	-6	34*	1	5	0
CCn1c(SCC(=O)c2c(N)n(C)c(=O)n(C)c2=O)nc2sc(C)c(C)c2c1=O	17	16	33*	30	5	-1
CC(=O)Nc1c(C(=O)c2ccccc2)oc2ccccc12	104*	?	-6	6	-5	-2
COc1cccc2cc(C(=O)Nc3cccc(C)n3)c(=O)oc12	-5	0	5	3	5	0
CCc1nc2ccccc2n(CC)c1=O	7	5	-23	-5	0	3
CC(=O)Nc1c(C(=O)C2CC2)oc2ccccc12	5	16	-15	34	9	7
COc1cccc(NC2=NCC(=O)N2Cc2cccs2)c1	73*	-1	15	4	12	-2
CSc1nc(-c2ccco2)nn1C(=O)c1cccs1	14	4	68*	-1	59*	1
Cc1ccc(Cn2c(-c3nonc3N)nc3ccccc32)cc1	22	-13	-117	-1	-6	22*
COC(=O)c1ccc2c(c1)NC(=O)C(N1CCCCC1)S2 (configuration not stated)	22	0	-1	2	11	3
CCOc1ccccc1NC(=O)CCC(=O)O	0	-5	40	10	15	1
COc1ccccc1CNC(=O)CCn1c(=O)[nH]c2ccsc2c1=O	3	9	3	7	2	-2
CCOCCn1c(SCC(=O)OCc2ccccc2)nc2c1c(=O)[nH]c(=O)n2C	-6	-24	12	0	7	4
COc1ccc(-c2nc(SC)n(C(=O)c3ccco3)n2)cc1	.	13	63*	5	20*	5
CC(=O)NC(=O)NC1CSCC1OC(C)=O (configuration not stated)	13	16	58*	8	14	-2
CN(C(=O)C1CCN(S(=O)(=O)c2cccs2)CC1)C1CCCCC1	-5	-1	3	0	0	3
CCOC(=O)c1c(C)[nH]c(C)c1C(=O)CN1C(=O)NC(CC(C)C)C1=O (configuration not stated)	9	2	13	5	15	-1
CC(=O)c1cccc(NC2c3ncccc3C(=O)N2Cc2ccco2)c1 (configuration not stated)	-1	-5	-7	-2	-2	-3
N#Cc1c(N)sc(=S)c2c1CCN(Cc1ccccc1)C2	47*	75*	-40	36	-2	80*
O=C(Oc1oc(-c2ccco2)nc1C=Nc1ccccc1)c1ccco1	18	2	14	11	11	22*
CC(=O)n1nc(-c2ccco2)nc1N	25	9	-40	6	-8	9
C1CCC2(CC1)C1=C(CCCC1)Nc1nnnn12	0	1	3	0	7	2
COC(=O)NC1CSCC1OC(=O)c1ccc(Br)cc1 (configuration not stated)	9	-20	-120	-14	-19	-4
O=C(NCc1ccco1)c1cc2nc(C3CC3)cc(C(F)(F)F)n2n1	0	-4	2	5	2	-3
SMILES	CatL inh	CatS block	C1s inh	CatB mixtures	Cathepsin G inh	CatB block
O=C(Nc1ccc2c(c1)OCO2)C(c1ccccc1)N1CCN(C(=O)c2ccco2)CC1 (configuration not stated)	.	6	-30	-6	-13	1
C=CCN(CC=C)S(=O)(=O)c1ccc(F)cc1	.	1	-5	-2	2	.
COc1cccc(Cn2c(-c3nonc3N)nc3ccccc32)c1	50*	-1	-1	15	-1	39*
COC(=O)c1ccc(NC(=O)c2ccc(CN3CCOCC3)cc2)cc1	84*	6	-29	1	-29	1
COc1nc(N(C#N)CC(N)=O)nc(N2CCCC2)n1	1	-4	-1	23*	0	37*
Cc1ccc(NC(=O)CCn2nc(C)cc2C)c(C)c1	-1	12	5	4	10	3
Cc1cc(NC(=O)c2cc3nc(C4CC4)cc(C(F)(F)F)n3n2)no1	12	10	22*	1	14	6
CC(=O)CCc1c(C)c2cccc(C)c2[nH]c1=O	104*	-1	8	0	10	3
O=C(c1ccc2c(c1)OCO2)n1nnc2ccccc21	18	8	86*	5	89*	6
CCOC(=O)c1sc(=S)n(-c2cc(F)ccc2F)c1N	104*	-4	-22	0	3	7
COc1ccccc1C(=O)n1nc(-c2ccco2)nc1N	8	10	-5	1	13	0
Cc1ccc(-c2cc(C(=O)NCc3ccccn3)no2)cc1	14	16	65*	7	8	3
O=C(CC(c1ccccc1)c1ccco1)N1CCOCC1 (configuration not stated)	18	59*	-74	7	-11	8
COc1ccc(-c2cc(C(=O)Nc3c(C)nn(Cc4ccccc4Cl)c3C)no2)cc1	-1	3	10	1	52*	4
Cn1nccc1C(=O)Nn1cnnc1	8	-25	-170	-5	-23	-7
COc1cc(Cn2c(-c3nonc3N)nc3ccccc32)ccc1C	23	3	0	30	-2	50*
COc1ccccc1NC(=O)CCC(=O)O	22	.	12	53	11	33*
Cc1noc(C)c1COC(=O)c1ccccc1NC(=O)Cc1ccccc1	-5	6	35*	5	30	2
NCCCNC(=O)c1cc2ccccc2[nH]1	-4	-2	-19	2	-16	-2
CCCn1c(=O)c2ccccc2n2c(SCc3nnc(-c4ccccc4Br)o3)nnc12	0	1	-1	13	0	3
CC(=O)Nc1ccc(C(=O)Nc2ccc3c(c2)OCO3)cc1	-7	-6	2	4	8	0
CCn1c(=O)c(C(C)=O)nc2ccccc21	2	0	22*	4	15	-4
NC(=O)C1(N2CCCCC2)CCN(C(=O)Nc2ccccc2C(F)(F)F)CC1	3	-11	25*	4	37	5
COc1ccc(OC)c(-c2cc(C(=O)Nc3c(C)nn(Cc4ccc(Cl)cc4)c3C)no2)c1	25	2	11	1	10	1
Cc1ccc(C(C)C)c(OCc2nc(-c3nonc3N)no2)c1	.	-2	-8	8	9	22*
Nc1nonc1C(=O)OCC(=O)N1CCOCC1	8	0	-4	8	0	31*
Cc1ccc(CCNC(=O)C2CCN(C(=O)N(C)C)CC2)cc1	-13	-5	18	7	11	1
